For 16 molecules, growth results are on record in PubChem BioAssay (NCI).

The structures appear in SMILES notation. About 83,000 compounds went through this panel and 20% of them were active in at least one assay; those are over-represented in the sample as a whole.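 Assay: single dose, 48 h. Readout: percent growth (0 = no net growth; negative = cell death). Active: <10.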 A number with no mark means an inactive call. The source made the active and inactive calls.

This assay has as its system MDA-MB-468 breast. The assay can be described thus: NCI-60 one-dose screen, 48 h (100 = growth as untreated, 0 = no growth, -100 = all killed). The note with it: 10 µM unless noted.
`Cc1ccc(N)c(S(=O)(=O)O)c1`: the growth is 82.6%.

In the case of `O=C(N/N=C/c1ccccc1O)Nc1nn[nH]n1`, the growth was 97.6%.

Consider `COc1ccc(-c2nc3sc(-c4ccccc4)cn3n2)cc1`, for which the growth is 18.7%.

For the molecule `COc1c(-c2cc(-c3ccc(C)o3)[nH]c(=O)n2)c(O)cc2occc12`, the growth is 25.8%.

Turning to `Cc1cccc(NC(=O)Cn2cc(CN3CCN(c4ccnc5cc(Cl)ccc45)CC3)nn2)c1`, the growth is 90.2%.

On to `COc1cc(/C=C(\C#N)C(=O)c2ccccc2)ccc1OCc1ccccc1`, for which the growth was 96.4%.

Consider `O=C(CSc1nnc(-c2ccc(NC(=O)c3cccnc3)cc2)o1)Nc1cccc(Br)c1`, for which the growth is 97.3%.

As for `CCNCCNc1cc(-c2ccc(C#N)cc2)c(C#N)c2nc3ccccc3n12`, the growth is -14.1% (active).

As for `CCN(CC)CCCC(C)Nc1c2ccc(Cl)cc2nc2cc(OC)c(OC)cc12` (stereo unspecified), the growth was -44% (active).

For the molecule `Cc1[nH]c(C(=O)Nc2ccc(C(=O)NCCN)cc2OC(C)C)c(Cl)c1Cl`, the growth was -43.6% (active).

For the molecule `O=C(CCN1C(=O)/C(=C/c2ccc(Cl)cc2)SC1=S)NCCCN1CCOCC1`, the growth was 100%.

Take `Oc1ccc(-c2nc3ccc4[nH]ncc4c3c3c2CCCC3)c2cccnc12`: the growth is -17.1% (active).

`Nc1c(C(=O)Nc2cccc3c2OCCO3)sc2nc3c(cc12)C(=O)CCC3`: the growth is 18.7%.

As to `COc1ccc2c(c1)C=CC1(O2)Oc2ccc(OC)cc2C=C1C` (stereo unspecified), the growth is 47.3%.

On to `Cc1cc2cccnc2c2ncccc12`, for which the growth is -20.5% (active).

As for `Cn1c(-c2ccc(Br)cc2)c(O)c(=O)c2c(F)cccc21`, the growth was 39.7%.
